Vaccinia mCherry – qHTS for Stage-Specific Inhibitors of Vaccinia Orthopoxvirus: mCherry Reporter Primary qHTS; Vaccinia virus mCherry reporter infection, fluorescence; Potency, µM (highest dose often 36.5 µM), without a hit: at the highest dose activity change, negative = inhibition, actives largely listed as inhibitors; 310,000 compounds, 0.63% hits; AID 720579, 2013; calls by dose curve; tested in A549 cells; further: nearly all actives have a fitted effect of over 35% in size
HCV inh – qHTS Assay for Inhibitors of Hepatitis C Virus (HCV). Huh7.5.1 HCVcc-Cre infection, luciferase reporter, 44 h. Potency, µM (highest dose often 41.8 µM), without a hit: at the highest dose activity change, negative = inhibition, most hits filed as inhibitors. 340,000 compounds, 3.4% hits. AID 651820, 2012; active means well fitted inhibition curve with a large enough effect; inconclusive means small, poorly fitted or top-dose-only effect, or another doubt; inactive means no such curve, though single readings can be large or run the other way
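HCVcc-Cre virus at an moi near 0.5 was added right after compound to cells cultured 4 h from seeding (1,000 cells/well). Luciferase activity was determined 44 h later, 15 min after substrate addition at RT.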
VACV Venus inh – qHTS for Stage-Specific Inhibitors of Vaccinia Orthopoxvirus: Venus Reporter Primary qHTS; Vaccinia virus Venus reporter expression, fluorescence; Potency, µM (top dose mostly 36.5 µM), inactives show top-dose activity change, negative = inhibition, hits mostly inhibitors; 330,000 compounds, 0.46% hits; AID 720580, 2013; calls by dose curve; tested in A549 cells; further: nearly all actives have a fitted effect of over 30% in size
An asterisk follows results filed as active; i = inactive; u = inconclusive; x = no result given; [ ] = dose if it differs, or a comment. In the library only some 3.3% were active in any assay of this set; here they are far more common. On the % scale 0 is the no-effect control and ±100 the full control effect; potency means the concentration at half of the fitted maximal effect.

SMILES	Vaccinia mCherry	HCV inh	VACV Venus inh
COC(=O)COc1ccc2oc(=O)cc(-c3cc4ccccc4o3)c2c1	x	-4%	x
N#C/C(=C\c1cn[nH]c1-c1ccc(Cl)cc1)C(=O)NC1CC1	x	-14%	x
Cc1ccc(CNc2nc(C)nc3sc4c(c23)CCC4)cc1	u	x	-27%
COc1ccc(OC)c(NC(=O)c2ccc(-c3nc(CSc4ccccc4)c(C)o3)cc2)c1	-14%	x	-2%
O=C(O)COc1ccc(/C=N/Nc2nc(Nc3ccccc3)nc(N3CCCCC3)n2)cc1	u	23%	3%
Cn1nnc2c(N3CCN(Cc4ccccc4)CC3)ncnc21	-26%	x	-19%
CCOC(=O)c1c(C)[nH]c(C)c1C(=O)COC(=O)c1ccc(S(=O)(=O)N(CC)CC)cc1	x	25µM*	x
CCOc1ccc(N2C(=O)CS(=O)(=O)C23C(=O)N(Cc2cccc(Cl)c2)c2ccccc23)cc1 (stereo not given)	-9%	x	-9%
COc1cccc(OC)c1NC(=O)Cc1nn(C)c(=O)c2ccccc12	x	7%	x
Cc1cc(C)c(NC(=O)Cn2c(=O)c3cccn3c3ccccc32)c(C)c1	2%	-21%	1%
CCCCn1c(N)c(N(CCOC)C(=O)c2ccc(S(=O)(=O)N3CCCCC3)cc2)c(=O)[nH]c1=O	-13%	24%	1%
CN(c1ccc(Cl)cc1)c1cc(=O)n(C)c2ccccc12	-24%	10µM*	-27%
COc1nc(N2CCCCCC2)nc(N2CCCCCC2)n1	x	10µM*	x
CN1CCN(S(=O)(=O)c2cnc(Cl)c(Br)c2)CC1	13µM*	u	u
COc1ccccc1CNC(=O)CCCC(=O)n1nc(C)c2ccccc21	i	-11%	-11%
CC1(C)CC(=O)C2=C(C1)N=C1c3ccccc3C(=O)C1C2c1ccc(Cl)cc1 (stereo not given)	u	13µM*	u
COc1ccc(CNC(=O)C(OC(=O)c2ccco2)c2ccc(F)cc2)cc1 (stereo not given)	-16%	6%	-1%
COc1cccc(/C=N/Nc2nc(Nc3ccc([N+](=O)[O-])cc3)nc(N3CCCC3)n2)c1O	4µM*	u	-28%
O=[N+]([O-])c1cccc2c(N3CCCC3)ccnc12	u	3.5µM*	7.1µM*
CC1(C(=O)NS(=O)(=O)C2CC2)CCCN(C(=O)c2ccc(F)c(Cl)c2)C1 (stereo not given)	31%	x	-2%
COC(=O)C1CCN(Cc2ccc3c(c2)CN(C(=O)c2ccc4nc(C)c(C)nc4c2)CCO3)CC1	-12%	x	-2%
COc1cccc2cc(-c3cc(=O)oc4ccc(O)cc34)oc12	x	-19%	x
CC(=O)c1sc(NC(=O)C2(F)C(F)(F)C(F)(F)C(F)(F)C(F)(F)C2(F)F)nc1C	u	10µM*	u
COCCCNC(=O)c1ccc(OC)c(OC2CCN(C(C)C)CC2)c1	x	22µM*	x
Cc1ccccc1C(=O)N1CCC(C(=O)Nc2ccc(S(=O)(=O)N3CCCC3)cc2)CC1	-22%	-11%	-19%
SMILES	Vaccinia mCherry	HCV inh	VACV Venus inh
COc1ccc2c(c1)c(=O)c(S(=O)(=O)c1ccccc1)cn2CC(=O)Nc1ccc(C)c(Cl)c1	-13%	x	-16%
CCNc1nc(NC(C)(C)C)nc(N2CCCCC2)n1	-22%	u	-21%
Cc1ccccc1NC(=O)c1cc(S(=O)(=O)c2ccccc2)ccc1Cl	x	-28%	-24%
CSc1ccc(CCNC(=O)c2ccc(CS(=O)(=O)c3ccc(Br)cc3)o2)cc1	-8%	x	-12%
COc1cccc(-c2nc(CS(=O)(=O)CC(=O)NCc3ccccc3)c(C)o2)c1	-19%	u	-4%
O=C(/C=C/NNC(=O)c1cccc(Br)c1)c1cccc(Br)c1	i	u	-13%
Cc1cc2[nH]c(=O)c(=O)[nH]c2cc1S(=O)(=O)NCc1ccc(Cl)cc1	x	1%	x
CC(C)c1ccc(/C=N/Nc2cc(N3CCOCC3)nc(N3CCOCC3)n2)cc1	-17%	u	-12%
CCCCOc1ccc(Cc2c(Cl)nc(SC)nc2N2CCOCC2)cc1	i	-26%	-14%
O=c1c2cn(Cc3ccccc3)c3ccccc3c-2nn1Cc1ccc(F)cc1Cl	-5%	3%	1%
Cc1ccc(/C=N/Nc2cc(C)nc(N3CCOCC3)n2)cc1	i	-30%	-14%
O=C(NCc1cccc(C(F)(F)F)c1)c1cc(-c2ccccc2)nn1CC1CC(c2cccnc2)=NO1 (stereo not given)	-4%	-22%	u
Cc1cccc(NC(=O)c2cc(S(=O)(=O)c3ccccc3)ccc2Cl)c1	x	7.9µM*	u
COc1cc2c(cc1O)[C@@H]1Cc3ccc(OC)c(O)c3CN1CC2	-3%	2.5µM*	-19%
CSc1ccc(CNCCCSc2ncccn2)cc1	-15%	-6%	-12%
COc1ccc(-c2cc(C)no2)cc1S(=O)(=O)NCC1CCN(Cc2cc(C)ccc2C)CC1	x	-21%	x
BrC(/C=N/N1CCN(Cc2ccccc2)CC1)=C/c1ccccc1	-15%	-21%	-28%
CC(C)c1ccc(/C=N/NC(=O)CCNC(=O)c2ccccc2)cc1	-14%	-2%	11%
Cc1sc2ncnc(N3CCC(C(=O)N(C)CC(=O)Nc4ccccc4Br)CC3)c2c1C	-21%	u	-25%
Cc1ccc2c(c1)cc1c(=O)n(CC(=O)NCc3ccccn3)nc(C)n12	x	8%	x
CCOc1c(OC(C)=O)ccc(/C=C/c2ccc3cccc(OC(C)=O)c3n2)c1[N+](=O)[O-]	x	8.9µM*	x
Fc1ccccc1/C=N/N1CCN(Cc2ccccc2Cl)CC1	-13%	19%	-15%
COc1ccc(C2=NOC(Cn3nc(C(=O)NCc4cccs4)cc3-c3ccccc3)C2)cc1 (stereo not given)	-11%	10µM*	-9%
COc1cc(/C=N/NC(N)=S)ccc1OC(=O)c1ccc(C)cc1	x	8%	x
COc1ccc(-n2c(SCC(=O)Nc3ccc(C(=O)O)cc3)nnc2-c2ccccc2)cc1OC	x	12%	x
SMILES	Vaccinia mCherry	HCV inh	VACV Venus inh
O=C(CCl)Nc1cccn2ncnc12	x	u	7.9µM*
COc1cc(N(C)C)ccc1C=c1c2ccccc2n2c1cc(-c1ccccc1)[n+]2C	-22%	10µM*	-10%
Cc1ccc(C(=O)NNC(=O)Cn2ccc(C(F)(F)F)n2)o1	i	6%	-13%
NC(=O)CSc1nc2scc(-c3ccc(Cl)cc3)c2c(=O)n1Cc1ccccc1	-6%	2%	-21%
CC(=O)C(C(C)=O)c1c(Cl)c(O)c(O)c2c(C(=O)c3ccccc3)coc12	i[1.46 µM]	10µM*	u
COc1ccc(/C=N/NC(=O)C(=O)/C=C2\NC3(CCCC3)Cc3ccccc32)cc1	u	10µM*	u
CC(C)(C)OC(=O)N1CCC(c2c(C(=O)N3CCC(c4ccccc4)C3)cnn2-c2ccc(Cl)cc2)CC1 (stereo not given)	-12%	x	-13%
COCc1c(C(=O)NC2CCCC2)cnn1-c1nccc(-c2cc(C)sc2C)n1	-11%	x	-6%
CS(=O)(=O)c1ccc(Cl)c(NC(=O)CSc2nnc(-c3cccs3)n2N)c1	-21%	6%	-8%
CC(CNC(=O)[C@@H](Cc1ccccc1)NC(=O)CC[C@H]1O[C@@H](n2ccc(=O)[nH]c2=O)[C@H](O)[C@@H]1O)c1ccccc1 (stereo not given in full)	13%	x	-3%
Cc1ccnc(NCc2cc(Cl)cc(Cl)c2O)c1	i	x	-17%
O=C(Cn1c(=O)c2cccn2c2ccccc21)Nc1cc(F)ccc1F	4%	11µM*	10%
